From a collection of fitness landscapes (doi:10.1016/j.celrep.2020.107928) come the findings set out here.

Over roughly 81,000 sequences, “one-hybrid fitness for binding parS DNA” has its median near -0.17; the highest 2% begin near 0.51. Only a selection was taken, and the highest values are over-represented in it overall.

B1: Caulobacter ParB omega fusion; a variant is named by its letters at X, in order, B8GW30 (parent)
chain: MESVVVGEPGMSEGRRGLGRGLSALLGEVDAAPAQAPGEQLGGSREAPIEILQRNPDQPRRTFREEDLEDLSNSIREKGVLQPILVRPSPDTAGEYQIVAGERAWRAAQRAGLKTVPIMVRELDDLAVLEIGIIENVQRADLNVLEEALSYKVLMEKFERTQENIAQTIGKSXSHVANXMRLLXLPDEVQSYLVSGELTAXHARAIAAAADPVALAKQIIEGGLSVRETEALARKAPNLSAGKSKGGRPPRVKDTDTQALESDLSSVLGLDVSIDHRGSTGTLTITYATLEQLDDLCNRLTRGI

In the test the parent is B1. The test is described as follows: one-hybrid fitness for binding parS DNA (scaled: cognate 1, non-cognate 0); higher = stronger binding. The note with it: with parS DNA site. A digest of the protocol: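 In E. coli USO, a HIS3 reporter with its site placed 19 bp from the promoter was used to select Caulobacter ParB variants randomised at four specificity codons. Growth lasted 48 hours at 37°C on histidine-free M9 containing 0.1 mM IPTG and 5 mM 3-AT. Fitness was taken as the log change in variant-to-wild-type read ratio from Illumina sequencing of pre- and post-selection plasmids, rescaled between the non-cognate and cognate sites.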
On to NIRE, for which the “one-hybrid fitness for binding parS DNA” value is no more than 0.2.
In the case of HAKP, the “one-hybrid fitness for binding parS DNA” value was no more than 0.2.
The same measure for CTSH: no more than 0.2; for HSAT: no more than 0.2; for REAF: no more than 0.2.
LGNC: the “one-hybrid fitness for binding parS DNA” value is no more than 0.2.
Turning to RMKR, the “one-hybrid fitness for binding parS DNA” value was no more than 0.2.
Turning to RMKG, the “one-hybrid fitness for binding parS DNA” value was determined as 0.929.
Take RMKP: the “one-hybrid fitness for binding parS DNA” value is no more than 0.2.
The same measure for RMVL: no more than 0.2.
On to RMVG, for which the “one-hybrid fitness for binding parS DNA” value turned out to be 0.971.
Turning to RMVK, the “one-hybrid fitness for binding parS DNA” value is no more than 0.2.
As to FQCR, the “one-hybrid fitness for binding parS DNA” value is no more than 0.2.
The result for TNCV reads no more than 0.2.
The same measure for IAED: no more than 0.2; for TLGD: no more than 0.2; for IMTY: no more than 0.2.
The same measure for HASR: no more than 0.2; for WPLT: no more than 0.2; for RVGW: 0.209.
As to RLHC, the “one-hybrid fitness for binding parS DNA” value worked out at 0.973.
On to RLCC, for which the “one-hybrid fitness for binding parS DNA” value came out at 0.995.
As to RLLK, the “one-hybrid fitness for binding parS DNA” value was no more than 0.2.
RLSH: the “one-hybrid fitness for binding parS DNA” value amounted to 0.266.
Take RLHN: the “one-hybrid fitness for binding parS DNA” value worked out at 0.442.
The same measure for RLLC: 1; for RLLY: 0.505; for RLCR: no more than 0.2.
The result for RLSC reads 0.98; that for RLSP, no more than 0.2; that for RLCY, 0.485.
The same measure for RLHD: no more than 0.2.
For QRLD, the “one-hybrid fitness for binding parS DNA” value is no more than 0.2.
As for GQHW, the “one-hybrid fitness for binding parS DNA” value was no more than 0.2.
As for KKGT, the “one-hybrid fitness for binding parS DNA” value is no more than 0.2.
The result for PNTI reads no more than 0.2; that for NASI, no more than 0.2.
The result for HCLN reads no more than 0.2.
In the case of TCIV, the “one-hybrid fitness for binding parS DNA” value is no more than 0.2.
Regarding HMWR, the “one-hybrid fitness for binding parS DNA” value was no more than 0.2.
For the variant YTVS, the “one-hybrid fitness for binding parS DNA” value was no more than 0.2.
The same measure for RLYR: 0.23.
As to RLRQ, the “one-hybrid fitness for binding parS DNA” value was no more than 0.2.
RLRC: the “one-hybrid fitness for binding parS DNA” value was found to be 0.846.
For RLYK, the “one-hybrid fitness for binding parS DNA” value was no more than 0.2.
Consider RLRN, for which the “one-hybrid fitness for binding parS DNA” value was found to be 0.432.
The result for RLYC reads 1.01; that for WPPM, no more than 0.2; that for YLAL, no more than 0.2.
The same measure for RVYK: no more than 0.2; for RVRT: 0.825; for RVSF: 0.224.
Regarding RVHD, the “one-hybrid fitness for binding parS DNA” value was no more than 0.2.
Take RVHT: the “one-hybrid fitness for binding parS DNA” value was 0.927.
Take RVYF: the “one-hybrid fitness for binding parS DNA” value was 0.25.
The result for RVST reads 0.92; that for RVRK, no more than 0.2.
Regarding RVSK, the “one-hybrid fitness for binding parS DNA” value is no more than 0.2.
The same measure for RVYT: 0.93.
Consider RVHP, for which the “one-hybrid fitness for binding parS DNA” value was no more than 0.2.
Consider RVRQ, for which the “one-hybrid fitness for binding parS DNA” value is no more than 0.2.
As for GPPY, the “one-hybrid fitness for binding parS DNA” value was no more than 0.2.
The same measure for YVGI: no more than 0.2; for QTHG: no more than 0.2; for FAKY: no more than 0.2.
LKTR: the “one-hybrid fitness for binding parS DNA” value is no more than 0.2.
The same measure for PGLR: no more than 0.2.
The same measure for RVQP: no more than 0.2; for RVDT: 0.741.
As to RVWF, the “one-hybrid fitness for binding parS DNA” value came out at 0.25.
As for RVLT, the “one-hybrid fitness for binding parS DNA” value came to 0.92.
As to RVWR, the “one-hybrid fitness for binding parS DNA” value is no more than 0.2.
Take RVQN: the “one-hybrid fitness for binding parS DNA” value amounted to 0.417.
Turning to RVWT, the “one-hybrid fitness for binding parS DNA” value turned out to be 0.886.
The same measure for RVDD: no more than 0.2; for RVDH: no more than 0.2; for RVLQ: no more than 0.2.
Consider RVLM, for which the “one-hybrid fitness for binding parS DNA” value is 0.309.
As for RVQT, the “one-hybrid fitness for binding parS DNA” value came out at 0.913.
